Compound activity from PubChem BioAssay.
Hits are enriched below; roughly 19% of the tested compounds scored in any of these assays.
HT1080 IDH1KD tx = qHTS for induction of synthetic lethality in tumor cells producing 2HG: qHTS for the HT-1080-IDH1KD cell line; 2% of 360,000 active; Potency, µM (highest dose often 46.1 µM), for inactives: at the highest dose activity, negative = toxicity, hits mostly cytotoxic; HT-1080 IDH1 knockdown viability, ATP luminescence, 48 h;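 also: potency is read from the fitted curve at half-maximal effect; 0% = DMSO wells and -100% = cell-free medium wells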
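Using the IDH1-knockdown HT-1080 line run in the same batch and compound series as the NT line, viability after 48 h at 37 °C was determined by CellTiter-Glo luminescence and expressed as % activity.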
IL1B secr inh = qHTS for Inhibitors of Inflammasome Signaling: IL-1-beta AlphaLISA Primary Screen; THP-1 LPS/ATP IL-1B secretion, AlphaLISA, 16 h; active compounds read low; activity change, % at 57.5 µM; 4.7% of 360,000 active; AID 743279, 2014; in the data active = activity change below about -50%; inconclusive = mostly about -30% to -49%
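THP-1 cells pretreated 1 hr with compounds (up to 57.5 uM final), then stimulated with LPS (250 ng/mL final) plus ATP (1.25 mM final); secreted IL-1B measured by AlphaLISA after 16 hr, decreased signal indicating inhibition.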
DT40 TDP1 no CPT = qHTS for Inhibitors of human tyrosyl-DNA phosphodiesterase 1 (TDP1): qHTS in cells in absence of CPT; DT40 Tdp1-/- hTDP1 cells, no CPT, ATP luminescence, 48 h; Potency, µM (highest dose often 46.2 µM), without a hit: at the top dose activity change, negative = growth inhibition, most hits filed as inhibitors; 15% of 420,000 active; also: potency is read from the fitted curve at half-maximal effect; nearly all actives have a fitted effect of over 55% in size
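Luminescent ATP content (CellTiter-Glo) served as the growth readout. Knockout chicken DT40 cells expressing human TDP1 were exposed to compounds without camptothecin for a minimum 48 hr at 37 °C.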
DT40 TDP1 CPT = qHTS for Inhibitors of human tyrosyl-DNA phosphodiesterase 1 (TDP1): qHTS in cells in presence of CPT. chicken DT40 Tdp1-/-;hTDP1 cells + 20 nM CPT, ATP luminescence, 48 h. Potency, µM (series often up to 46.2 µM), for the others: top-dose activity change, negative = growth inhibition, most hits filed as inhibitors. 12% of 420,000 active; also: potency is read from the fitted curve at half-maximal effect; nearly all actives have a fitted effect of over 55% in size
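Cell growth measured by CellTiter-Glo luminescence after a minimum 48 h, 37 C compound exposure with 20 nM CPT in Tdp1-knockout DT40 cells stably expressing hTDP1, seeded 400/well; qHTS titration format.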
HT1080NT lethal = qHTS for induction of synthetic lethality in tumor cells producing 2HG: qHTS for the HT-1080-NT fibrosarcoma cell line; 1.6% of 360,000 active; HT-1080-NT fibrosarcoma viability, CellTiter-Glo ATP luminescence, 48 h; Potency, µM (highest dose often 46.1 µM), for inactives: at the highest dose activity, negative = less viability, actives largely listed as cytotoxic;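 also: NT is the 2HG producing partner of a matched IDH1 knockdown line; potency is read from the fitted curve at half-maximal effect; 0% = DMSO-treated cells and -100% = media-only wells without cells; nearly all actives have a fitted effect of over 55% in size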
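HT-1080-NT fibrosarcoma cells (2HG-overproducing), 750 cells/well in RPMI with 5% FBS, dosed after 2 h and incubated 48 h at 37C. CellTiter-Glo luminescence normalized to DMSO and no-cell wells; concentration-response curves fitted and classed.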
The depositor's hits bear a star; ? = inconclusive; . = not tested or not shown; [ ] = another dose, or the depositor's remark. Unless noted, calls follow the shape of the dose curve; as a rule, active = well fitted curve in the direction sought with a large enough effect; inconclusive = small, poorly fitted or top-dose-only effect, or another doubt; inactive = no such curve, though single readings can be large; an effect the other way counts as inactive or inconclusive. Unless noted, % is scaled to controls: 0 for no effect and ±100 for the full control effect.

SMILES	HT1080 IDH1KD tx	IL1B secr inh	DT40 TDP1 no CPT	DT40 TDP1 CPT	HT1080NT lethal
CC(=O)c1c(C)[nH]c(C(=O)OCC(=O)NCc2ccccc2)c1C	-4%	54	?	?	8%
Cc1ccc(Cl)cc1N1CCN(C(=S)NCCc2ccccc2)CC1	-20%	6	?	?	-1%
Cc1cc(Oc2ccc(=O)n(C)n2)nc(SCc2ccccc2)n1	0%	3	-5%	-12%	-13%
COc1cc2c(c(OC)c1OC)-c1ccc(NC(=O)c3ccc(F)cc3)c(=O)cc1[C@@H](NC(C)=O)CC2	?	14	7.3µM*	8.2µM*	?
CN(C)c1ccc(-c2ccc3ncnc(N4CCNCC4)c3c2)cc1	.	.	?	-6%	.
CCc1ccccc1NC(=O)CN1CCN(C(=O)CNC(=O)c2ccc(-c3ccccc3)cc2)CC1	?	-3	7.3µM*	4.6µM*	-6%[9.24 µM]
O=C(/C=C/c1ccc(O)cc1)c1cccs1	.	.	24µM*	24µM*	.
COc1ccc(CNc2ncncc2-c2cccnc2)c(OC)c1	.	.	-23%	-1%	.
COc1ccc(C(C)(NC(C)=O)c2nc(-c3cccc(C(F)(F)F)c3)cs2)cc1 (configuration not stated)	?	-10	?	?	?
O=C(Nc1ccccc1C(F)(F)F)c1ccc(CN2CCC(Cc3ccccc3)CC2)cc1	23µM*	-52*	-96%	18µM*	16µM*
COc1ccc(CC(=O)NCCc2sc(-c3cccc(F)c3)nc2C)cc1	.	.	?	-27%	.
CCCCNC(=O)CN(Cc1ccco1)S(=O)(=O)c1ccc(C(C)=O)cc1	-2%	-7	?	-29%	-3%
CCC(=O)c1cn(CC(=O)Nc2ccc(F)cc2)c2ccccc12	-18%	10	-2%	-8%	-7%
CCn1nnnc1NCc1cccn1C	-7%	-1	-15%	-4%	1%
COc1ccc(-c2cc(C)no2)cc1S(=O)(=O)N(C)c1cccc(C)c1	-7%	-14	?	-11%	-4%
COc1ccccc1C(=O)N(Cc1ccc(Cl)cc1)C1CCS(=O)(=O)C1 (configuration not stated)	-5%	8	7%	0%	15%
CC(C)CCn1c(N)c(S(=O)(=O)c2cccs2)c2nc3ccccc3nc21	?	-88*	?	?	22µM*
O=C(NCc1ccccc1)C(=O)Nc1nc(C23CC4CC(CC(C4)C2)C3)cs1	-2%	23	?	23µM*	-5%
Cc1ccc(NCC(=O)N/N=C\c2ccc([N+](=O)[O-])o2)cc1	1%[9.24 µM]	-64*	18µM*	13µM*	?
O=C(CCC(=O)N(CC(=O)NC1CCCCC1)Cc1ccccc1)Nc1ccccn1	5%	-8	-3%	3%	6%
COc1cccc(NC(=O)C2(C)CCN2Cc2ccc(OC)c3ccccc23)c1 (configuration not stated)	?	-17	-75%	?	?
CC(C)C(NC(=O)c1ccccc1)C(=O)OCc1cc([N+](=O)[O-])cc2c1OCOC2 (configuration not stated)	-8%	34	12µM*	15µM*	-2%
c1ccc(CN(CCN2CCOCC2)Cc2ccccc2)cc1	-20%	7	?	3%	-2%
Cc1ccc(Nc2nc(C)c(CCC(C)C)c(=O)[nH]2)cc1	7%	-13	18µM*	?	8%
Cc1cc(C)nc(NC(=NCCc2c[nH]c3ccccc23)NC(=O)C(C)(C)C)n1	15%	-1	15µM*	?	8%
SMILES	HT1080 IDH1KD tx	IL1B secr inh	DT40 TDP1 no CPT	DT40 TDP1 CPT	HT1080NT lethal
O[C@@H]1C[C@H](c2ccccc2)N(CC2CCCCC2)C[C@H]1n1cc(C2CC2)nn1	-6%	5	?	-4%	-1%
COc1cc(CCC(=O)Nc2c(C(=O)N3CCN(c4ccccc4)CC3)oc3ccccc23)on1	-4%	-61*	16µM*	?	2%
C/C(=C\C(=O)c1ccc(Br)cc1)NCc1ccccc1	14%[9.24 µM]	-2	-14%	-2%	1%
Cc1nc(SCC(=O)N2CCc3ccccc32)n[nH]1	18%	-8	-22%	5%	20%
O=S(=O)(c1ccccc1F)N1CCN(c2nc(-c3cccnc3)nc3ccccc23)CC1	-24%	4	21µM*	?	-17%
Cc1cccc(C)c1-n1nnnc1C1(Nc2ccccc2)CCCCC1	-12%	?	?	?	-6%
Cc1ccc(S(=O)(=O)Nc2ccccc2C=NNC(=O)c2ccncc2)cc1	?	15	?	-26%	-18%
O=C(/C=C/c1ccccc1)Nc1nc2n(n1)C(c1ccc(F)cc1)C=C(c1ccccc1)N2 (configuration not stated)	.	.	8.2µM*	7.3µM*	.
Cn1c(=O)c2cc(NC(=S)NCc3ccccc3F)ccc2n1Cc1cccc(C(F)(F)F)c1	0%	-1	?	21µM*	-11%
Cc1ccc(S(=O)(=O)N2CCN(CC(=O)Nc3ccc(N4CCOCC4)cc3)CC2)cc1C	6%	11	-1%	-11%	5%
CCC(=O)Nc1ccc(C(=O)CSc2nnc(-c3ccc(NS(=O)(=O)CC)cc3)o2)cc1OC	-7%	3	1.2µM*	1.6µM*	-11%
CCc1ccccc1NC(=O)Cn1nnc(-c2nc(-c3ccc(C)cc3)no2)c1N	.	.	-1%	-22%	.
N/C(=N\OC(=O)c1cccc(Cn2cc(C(F)(F)F)ccc2=O)c1)c1ccccc1	-7%	0	-21%	-4%	-3%
COc1ccc(C(C)=O)cc1CN1C(=O)C(C)ON=C1c1ncccc1C (configuration not stated)	?	-24	10%	-11%	20%
CCc1nc2ccc(C(=O)Nc3cccc(OC)c3)cn2c1N(C)Cc1ccc(OC)cc1	-29%	?	?	?	?
CC1CCN(S(=O)(=O)c2cc(C(=O)N3CCN(c4cccc(Cl)c4)CC3)n(C)c2)CC1	.	.	18µM*	?	.
CC(=O)N1CCSc2ccc(S(=O)(=O)NCc3ccccc3)cc21	0%	29	?	?	-3%
